# Measurements published in PubChem BioAssay (Tox21).
# Results filed as inconclusive are left out. A call without a number means that no potency is given here. Active and inactive are the calls of the source. Unless noted, the call rests on the fitted dose curve; in most records, active means well fitted curve in the direction sought with a large enough effect in the repeat runs; inconclusive means weak or mixed curves; inactive means no such curve, though single readings can be large; an effect the other way counts as inactive or inconclusive.
# Columns and labels:
# [1] = target: Peroxisome proliferator-activated receptor gamma (Homo sapiens) (UniProt P37231); assay: qHTS assay to identify small molecule antagonists of the peroxisome proliferator-activated receptor gamma (PPARg) signaling pathway (AID 743191; calls by dose curve; further: nearly all actives have a fitted effect of over 30% in size; further: potency means the concentration at half of the fitted maximal effect)
# Procedure, shortened: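 GeneBLAzer PPARg UAS-bla HEK293H cells carrying a UAS-driven beta-lactamase reporter were plated at 3000 cells/well, preincubated 5 h at 37C, then given compound for 17 h at 37C; LiveBLAzer B/G FRET substrate was read after 1 h at room temperature.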
# [2] = qHTS assay for small molecule agonists of the antioxidant response element (ARE) signaling pathway - cell viability counter screen (AID 743203; calls by dose curve; further: nearly all actives have a fitted effect of over 55% in size; further: potency means the concentration at half of the fitted maximal effect)
# Procedure, shortened: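 ATP content via CellTiter-Glo luminescence served as the viability measure. Cells: ARE-bla HepG2, 2,000 per well. Exposure: 16 hrs, 37C/5% CO2.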
# [3] = qHTS assay for small molecule activators of the heat shock response signaling pathway - cell viability counter screen (AID 743209); further: nearly all actives have a fitted effect of over 50% in size; further: potency means the concentration at half of the fitted maximal effect
# Procedure, shortened: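 Compounds dissolved in DMSO were added to overnight-plated HSE-bla HeLa cells and left 5 h at 37 C. Cell viability was quantified by luminescence using CellTiter-Glo.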
# [4] = qHTS assay to identify small molecule that activate the aryl hydrocarbon receptor (AhR) signaling pathway - cell viability counter screen (AID 743086);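 further: HepG2 liver cells carrying the AhR DRE luciferase reporter; series mostly up to about 70 µM; nearly all actives have a fitted effect of over 45% in size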
# Procedure, shortened: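 HepG2-AhR-luc (HG2L7.5c1) cells, 4000/well, were preincubated 5 h at 37C, exposed to compound in qHTS format for 24 hr at 37C, then given CellTiter-Fluor for 30 min; viability was read as fluorescence in the reporter wells.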
# [5] = target: Peroxisome proliferator-activated receptor gamma (Homo sapiens) (UniProt P37231); assay: qHTS assay to identify small molecule agonists of the peroxisome proliferator-activated receptor gamma (PPARg) signaling pathway (AID 743094; active means well fitted activation curve with a large enough effect in the signal ratio in the repeat runs, not every such curve was filed as active; the % refers to the signal ratio)
# Procedure, shortened: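 Agonism was assessed in a beta-lactamase reporter system, HEK293H cells with a stably integrated UAS-bla construct under PPARg control; the 17 h treatment at 37C preceded a 1 h room-temperature FRET substrate read.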
# [6] = qHTS assay for small molecule agonists of the antioxidant response element (ARE) signaling pathway (AID 743202; active means well fitted activation curve with a large enough effect in the signal ratio in the repeat runs, not every such curve was filed as active; the % refers to the signal ratio; further: potency means the concentration at half of the fitted maximal effect)
# Procedure, shortened: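 Steps: seed ARE-bla HepG2 cells (2,000/well); incubate 5 h at 37 C; add compounds by pin tool; incubate 16 h at 37 C; add FRET substrate; read fluorescence after 2 h at RT.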
# [7] = qHTS assay for small molecule activators of the heat shock response signaling pathway (AID 743210; active means well fitted activation curve with a large enough effect in the signal ratio in the repeat runs, with a control signal flat, not every such curve was filed as active; the % refers to the signal ratio;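 further: HeLa cells with beta-lactamase reporter driven by heat shock elements; series mostly up to about 63 µM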)
# Procedure, shortened: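 Activation of heat shock element-controlled beta-lactamase expression is measured in HeLa cells by LiveBLAzer FRET fluorescence, with compound exposure lasting 5 h at 37 C and substrate loading 2.5 h at room temperature.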
# [8] = qHTS assay to identify small molecule antagonists of the peroxisome proliferator-activated receptor gamma (PPARg) signaling pathway - cell viability counter screen (AID 743194); further: nearly all actives have a fitted effect of over 55% in size; further: potency means the concentration at half of the fitted maximal effect
# Procedure, shortened: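 PPARg-UAS-bla HEK293H cells were plated, rested 5 h at 37 C, then treated with compounds plus rosiglitazone (50 nM final) for 17 h at 37 C; viability was then read by CellTiter-Glo luminescence after 30 min at room temperature.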
# [9] = target: Aryl hydrocarbon receptor (Homo sapiens) (UniProt P35869); assay: qHTS assay to identify small molecule that activate the aryl hydrocarbon receptor (AhR) signaling pathway (AID 743085); further: nearly all actives have a fitted effect of over 15% in size; further: potency means the concentration at half of the fitted maximal effect;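 on activation: HG2L7.5c1 human HepG2 liver cells with stably integrated DRE-driven firefly reporter; series mostly up to about 70 µM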
# Procedure, shortened: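 Reporter assay in engineered HepG2 line HG2L7.5c1, whose plasmid carries twenty dioxin responsive elements upstream of firefly luciferase. Treatment lasted 24 h at 37C; ONE-Glo luminescence gauged induction.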
# Sequence of Peroxisome proliferator-activated receptor gamma (Homo sapiens) (P37231 whole entry, looked up): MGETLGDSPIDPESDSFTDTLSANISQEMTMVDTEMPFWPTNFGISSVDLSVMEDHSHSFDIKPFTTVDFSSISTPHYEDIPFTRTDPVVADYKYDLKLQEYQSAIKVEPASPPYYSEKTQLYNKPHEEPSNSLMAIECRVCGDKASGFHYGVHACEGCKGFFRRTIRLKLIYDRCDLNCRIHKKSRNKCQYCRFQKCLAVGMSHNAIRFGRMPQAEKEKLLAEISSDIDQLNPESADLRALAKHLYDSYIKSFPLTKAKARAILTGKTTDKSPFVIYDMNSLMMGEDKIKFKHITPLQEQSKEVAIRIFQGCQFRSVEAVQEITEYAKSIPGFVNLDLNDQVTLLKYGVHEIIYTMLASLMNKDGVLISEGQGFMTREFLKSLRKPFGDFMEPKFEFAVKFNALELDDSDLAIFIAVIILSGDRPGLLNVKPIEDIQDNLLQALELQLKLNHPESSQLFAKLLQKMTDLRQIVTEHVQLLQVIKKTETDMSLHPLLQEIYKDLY
# Sequence of Aryl hydrocarbon receptor (Homo sapiens) (P35869 whole entry, looked up): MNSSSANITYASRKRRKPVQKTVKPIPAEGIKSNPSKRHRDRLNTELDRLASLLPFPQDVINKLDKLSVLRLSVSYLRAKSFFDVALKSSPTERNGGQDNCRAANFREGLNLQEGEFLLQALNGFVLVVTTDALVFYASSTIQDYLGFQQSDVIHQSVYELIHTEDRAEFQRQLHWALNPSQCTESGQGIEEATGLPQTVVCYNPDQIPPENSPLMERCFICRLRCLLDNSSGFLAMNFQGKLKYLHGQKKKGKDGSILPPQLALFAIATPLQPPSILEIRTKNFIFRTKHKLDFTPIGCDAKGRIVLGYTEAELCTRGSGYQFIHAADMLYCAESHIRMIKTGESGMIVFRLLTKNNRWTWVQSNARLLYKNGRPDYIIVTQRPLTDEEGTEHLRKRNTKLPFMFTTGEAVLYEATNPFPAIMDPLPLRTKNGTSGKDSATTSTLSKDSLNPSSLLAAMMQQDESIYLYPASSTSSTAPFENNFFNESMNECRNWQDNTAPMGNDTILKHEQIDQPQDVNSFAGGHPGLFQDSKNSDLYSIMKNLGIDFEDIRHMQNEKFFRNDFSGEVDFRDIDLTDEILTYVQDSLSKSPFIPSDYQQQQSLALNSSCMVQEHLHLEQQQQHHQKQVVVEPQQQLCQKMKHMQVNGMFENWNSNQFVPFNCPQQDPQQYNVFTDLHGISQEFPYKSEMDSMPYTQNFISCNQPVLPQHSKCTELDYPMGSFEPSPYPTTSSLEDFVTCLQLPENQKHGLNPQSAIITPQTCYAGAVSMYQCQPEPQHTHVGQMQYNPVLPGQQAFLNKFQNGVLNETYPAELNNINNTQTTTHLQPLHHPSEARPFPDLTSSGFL
Compound,Potency [1],Potency [2],Potency [3],Potency [4],Potency [5],Potency [6],Potency [7],Potency [8],Potency [9]
COC(=O)[C@H]1[C@H]2C[C@@H]3c4[nH]c5cc(OC)ccc5c4CCN3C[C@H]2C[C@@H](OC(=O)/C=C/c2ccc(O)c(OC)c2)[C@@H]1OC,6.68 µM (active),inactive,inactive,–,–,–,–,–,–
O=C1NCCN1CCO,inactive,inactive,inactive,inactive,inactive,inactive,inactive,–,–
Cc1cc(O)c(C)c(C)c1O,inactive,inactive,inactive,–,–,23.7 µM (active),inactive,inactive,–
Cc1ccc2c(Br)cc(Br)c(O)c2n1,–,inactive,inactive,inactive,–,–,–,23.7 µM (active),13.3 µM (active)
CCOC(=O)c1ccc(O)c(O)c1,inactive,inactive,inactive,–,–,inactive,inactive,–,–
Brc1cc(Br)c(Oc2cc(Br)c(Br)cc2Br)cc1Br,–,inactive,inactive,–,–,inactive,–,inactive,–
COC(=O)c1nc(Cl)c(Cl)nc1N,–,23.7 µM (active),5.31 µM (active),–,–,–,–,26.6 µM (active),–
CCCCN(CCCC)C(C(N)=O)c1ccc(OC)cc1 (configuration not stated),–,–,inactive,–,–,inactive,inactive,inactive,–
C[C@@H](O[C@H]1OCCN(Cc2n[nH]c(=O)[nH]2)[C@H]1c1ccc(F)cc1)c1cc(C(F)(F)F)cc(C(F)(F)F)c1,–,–,29.8 µM (active),–,inactive,–,–,–,inactive
CC(=O)N/N=C/c1ccc([N+](=O)[O-])o1,–,inactive,–,–,inactive,–,–,inactive,–
CN1CC(=O)N2[C@H](c3ccc4c(c3)OCO4)c3[nH]c4ccccc4c3C[C@@H]2C1=O,inactive,inactive,inactive,–,inactive,inactive,inactive,inactive,–
CCCC(=O)C(=O)O,–,inactive,inactive,inactive,–,–,inactive,inactive,inactive
CCC1NC(=O)c2cc(S(N)(=O)=O)c(Cl)cc2N1 (configuration not stated),inactive,inactive,–,inactive,inactive,inactive,inactive,–,–
CNC(=O)c1cnn(-c2nc(N)c3ncn([C@@H]4O[C@H](CO)[C@@H](O)[C@H]4O)c3n2)c1,–,inactive,inactive,–,–,inactive,inactive,inactive,–
CC(C)(C)CC(=O)OCC(=O)[C@@]1(O)CC[C@H]2[C@@H]3CCC4=CC(=O)C=C[C@]4(C)[C@H]3[C@@H](O)C[C@@]21C,–,inactive,inactive,–,–,inactive,–,inactive,–
CN1C(=O)N(c2ccccc2Br)Cc2cnc(Nc3ccc4c(c3)OCC(CO)O4)nc21 (configuration not stated),–,–,inactive,–,–,–,–,–,–
CCCCN(CCN(CCCC)C(=O)N1CCOCC1)C(=O)N1CCOCC1,–,inactive,inactive,–,–,inactive,–,inactive,–
Cc1cc(O)ccc1O,–,inactive,inactive,inactive,–,–,inactive,inactive,61.8 µM (active)
